# Source: the supplement of paper PMC6555819
# Tests used:
# Assay in all cases: PBM binding z-score (relative to random genomic background probes); higher = stronger binding; sequences stand for … in GC…GCGATTGACAGCGTAGAATGAAGG
# [1] = test system: FXR:RXRa (NR concentration 270 nM, RXRa partner concentration 90 nM)
# Summary of the method: (§1)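 Probes were double-stranded and carried 34-nt variable regions with direct-repeat seeds, single-nucleotide variants, half-site ablations and random human genomic background sequences, printed on custom Agilent 4×180K protein-binding microarrays. Arrays were incubated 1 h with ligand-free nuclear receptor dimers in PBS pH 7.4, 2% milk, 0.02% Triton X-100, 1 mM DTT, 0.2 mg/mL BSA and 0.4 mg/ml salmon testes DNA. Antibodies against each partner (one per run) detected binding, and scanned fluorescence was regression-normalized. Binding z-scores use the random background probes as reference.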
# [2] = test system: LXRa:RXRa (NR concentration 270 nM, RXRa partner concentration 90 nM)
# Summary of the method: as §1
# [3] = test system: LXRa homodimer (NR concentration 270 nM)
# Summary of the method: as §1
# [4] = test system: LXRb:RXRa (NR concentration 270 nM, RXRa partner concentration 90 nM)
# Summary of the method: as §1
# [5] = test system: LXRb homodimer (NR concentration 270 nM)
# Summary of the method: as §1
# [6] = test system: PPARa:RXRa (NR concentration 270 nM, RXRa partner concentration 90 nM)
# Summary of the method: as §1
# [7] = test system: PPARg:RXRa (NR concentration 180 nM, RXRa partner concentration 90 nM)
# Summary of the method: as §1
# [8] = test system: PPARg:RXRa 270nM:90nM, anti-RXR (NR concentration 270 nM, RXRa partner concentration 90 nM)
# Summary of the method: as §1
# [9] = test system: PPARg:RXRa 30nM:10nM, anti-RXR (NR concentration 30 nM, RXRa partner concentration 10 nM)
# Summary of the method: as §1
# [10] = test system: PPARg:RXRa 90nM:30nM, anti-RXR (NR concentration 90 nM, RXRa partner concentration 30 nM)
# Summary of the method: as §1
# [11] = test system: PPARg:RXRa DBDmut IVT, anti-RXR (DBD mutation: RXRa K156A/R161A, NR concentration 270 nM, RXRa partner concentration 90 nM)
# Summary of the method: as §1
# [12] = test system: PPARg:RXRa IVT, anti-PPARg (NR concentration 270 nM, RXRa partner concentration 90 nM)
# Summary of the method: as §1
# [13] = test system: PPARg DBDmut:RXRa IVT, anti-PPARg (DBD mutation: PPARg1 K132A/R137A, NR concentration 270 nM, RXRa partner concentration 90 nM)
# Summary of the method: as §1
# [14] = test system: PPARg DBDmut IVT, anti-PPARg (DBD mutation: PPARg1 K132A/R137A, NR concentration 270 nM)
# Summary of the method: as §1
# [15] = test system: PPARg homodimer (NR concentration 180 nM)
# Summary of the method: as §1
# [16] = test system: PXR:RXRa (NR concentration 270 nM, RXRa partner concentration 90 nM)
# Summary of the method: as §1
# [17] = test system: PXR homodimer (NR concentration 270 nM)
# Summary of the method: as §1
# [18] = test system: RARa:RXR (NR concentration 270 nM, RXRa partner concentration 90 nM)
# Summary of the method: as §1
# [19] = test system: RARa homodimer (NR concentration 270 nM)
# Summary of the method: as §1
# [20] = test system: RARb:RXRa (NR concentration 270 nM, RXRa partner concentration 90 nM)
# Summary of the method: as §1
Sequence,PBM binding z-score [1],PBM binding z-score [2],PBM binding z-score [3],PBM binding z-score [4],PBM binding z-score [5],PBM binding z-score [6],PBM binding z-score [7],PBM binding z-score [8],PBM binding z-score [9],PBM binding z-score [10],PBM binding z-score [11],PBM binding z-score [12],PBM binding z-score [13],PBM binding z-score [14],PBM binding z-score [15],PBM binding z-score [16],PBM binding z-score [17],PBM binding z-score [18],PBM binding z-score [19],PBM binding z-score [20]
ACTTACGTGTCAACGAGGTTATAGCACGCGTATA,0.812,1.03,0.113,1.02,0.0422,1.84,0.927,0.653,0.374,0.627,0.785,1.07,0.246,0.671,0.479,1.26,0.652,1.65,0.0685,1.2
AGAACCAGGGCAATGAGTTGATAGCACGGGTGGC,-0.133,-0.319,-0.429,-0.657,-0.564,0.717,1.19,0.451,-0.539,0.047,2.95,2.68,0.333,-0.225,-0.0189,0.171,0.97,-0.324,-0.0861,0.985
ATCTCTAGGTAAAAGTTCATTGAATCCCGAGGAT,2.13,3.38,4.04,2.13,1.06,4.7,8.45,7.53,7.5,8.69,1.93,3.85,1.8,0.918,1.37,3.67,3.67,2.6,0.624,2.84
AGAATGAGGTTAACATCAGGGAAACAGAATACAT,2.93,2.97,-0.211,2.21,-0.23,4.3,3.36,3.34,1.39,2.46,3.52,3.79,1.84,1.16,1.12,1.43,0.184,2.81,0.181,2.32
GCTCGGAGGACAAGATCAGAGCTTTGTCCGTAGA,-0.699,-0.742,-0.685,-0.96,-0.96,-0.552,-0.773,-0.906,-1.18,-1.04,-0.785,-0.327,-1.13,-1.46,-1.73,-0.776,-0.689,-0.823,-1.48,0.581
CCTACTGGTCCAAAAAGGTCATTGATGCCGATAA,3.82,4.66,3.95,4.54,1.21,4.72,1.53,2.98,0.82,2.04,0.397,1.54,0.257,0.0096,3.82,5.11,5.49,4.95,2.48,3.94
ATCGATAGGTCGAGGTGAGTATAGAGAAAGGGAA,0.48,0.636,-0.293,0.566,-0.118,2.02,0.873,0.711,0.245,0.369,-0.366,1.03,0.292,0.326,0.276,0.415,-0.0359,0.853,0.359,1.94
CTACAAAGGTGAACAAGGTCGTTGATTACTATTC,2.91,2.94,0.453,3.1,-0.0435,4.39,3.3,3.46,0.912,2.84,3.31,3.77,0.982,0.418,1.57,3.89,2.18,3.61,0.686,3.63
ATATGTAGGTTACATCCGGGTCATTCAAGCTATG,2.46,4.38,1.74,3.45,0.746,4.7,6.29,5.22,2.73,4.53,7.38,7.61,3.54,2.95,2.2,3.81,1.61,4.07,0.831,2.43
